Data taken from PubChem BioAssay (NCI).
Values joined by “and” are separate entries in the source; they are usually repeats but may differ in a detail not shown here. Equal values may be shown once. The panel holds about 79,000 compounds, 15% with a hit somewhere; the sample as a whole holds those more often. Where a structure was tested more than once in an assay, its records may differ in their call. Active and inactive are the calls of the source. Cut-off read from the data, not from the text of the source: active = growth inhibition above about 70%; inactive = the rest.

Legend:
[1] = NCI Yeast Anticancer Drug Screen. Data for the rad52 strain (AID 147);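 note: 0% = growth of vehicle-treated control cultures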; settings: S. cerevisiae rad52 mutant growth inhibition, stronger effect = higher value
Procedure, shortened: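 DNA repair-defective yeast; compound exposure; growth scored against vehicle controls.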

[2] = NCI Yeast Anticancer Drug Screen. Data for the wt1 strain (AID 149);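 note: 0% = growth of vehicle-treated wt1 cultures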; settings: S. cerevisiae wt1 strain (SPY 50644) growth inhibition, stronger effect = higher value
Procedure, shortened: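 wt1 yeast, compound-treated; % growth inhibition vs vehicle control.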

[3] = NCI Yeast Anticancer Drug Screen. Data for the rad50EPP+ strain (AID 151);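 note: 0% = growth of vehicle-treated control cultures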; settings: S. cerevisiae rad50 mutant strain, stronger effect = higher value
Procedure, shortened: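 rad50EPP+ yeast treated with test compounds. Readout: growth vs vehicle control.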

[4] = NCI Yeast Anticancer Drug Screen. Data for the mgt1 strain (AID 153); settings: S. cerevisiae mgt1 mutant growth inhibition, stronger effect = higher value
Procedure, shortened: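 Growth inhibition relative to vehicle controls was scored for the mgt1 yeast strain after compound exposure.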

[5] = NCI Yeast Anticancer Drug Screen. Data for the rad50 strain (AID 155);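 note: 0% = growth of vehicle-only cultures of the same strain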; settings: S. cerevisiae rad50 strain growth inhibition, stronger effect = higher value
Procedure, shortened: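 Genetically altered yeast (DNA repair pathway); compound treatment; growth inhibition vs vehicle ctrl.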

[6] = NCI Yeast Anticancer Drug Screen. Data for the mec2-1 strain (AID 157); settings: S. cerevisiae mec2-1 strain, stronger effect = higher value
Procedure, shortened: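 Growth inhibition is read against vehicle-treated controls after compound exposure of the mec2-1 yeast strain, which is defective in DNA damage repair or cell cycle control.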

[7] = NCI Yeast Anticancer Drug Screen. Data for the sgs1 mgt1 strain (AID 161);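 note: 0% = growth of cultures given vehicle only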; settings: S. cerevisiae sgs1 mgt1 strain, stronger effect = higher value
Procedure, shortened: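 Percent growth inhibition was derived by comparing compound-exposed mutant yeast with vehicle-exposed cultures. The strain carries alterations in DNA damage repair.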

[8] = NCI Yeast Anticancer Drug Screen. Data for the CLN2oe strain (AID 163);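 note: 0% = growth of vehicle-only control cultures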; settings: S. cerevisiae CLN2oe strain, stronger effect = higher value
Procedure, shortened: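 Compound-treated yeast; growth vs vehicle ctrl = % inhibition. Genetically altered strain (cell-cycle control).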

[9] = NCI Yeast Anticancer Drug Screen. Data for the cln2 rad14 strain (AID 165);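 note: 0% = growth equal to vehicle treated cultures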; settings: S. cerevisiae cln2 rad14 strain, stronger effect = higher value
Procedure, shortened: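 Growth inhibition, relative to vehicle-treated controls, is the read-out. The test organism is a yeast strain with defined genetic alterations, cln2 rad14.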

[10] = NCI Yeast Anticancer Drug Screen. Data for the bub3 strain (AID 167); settings: S. cerevisiae bub3 mutant strain, stronger effect = higher value
Procedure, shortened: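 Yeast carrying a defined mutation is treated with each compound, and growth is compared with that of vehicle-exposed cells to give inhibition.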

[11] = NCI Yeast Anticancer Drug Screen. Data for the wt2 strain (AID 169);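 note: 0% = growth of vehicle-treated yeast cultures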; settings: S. cerevisiae wt2 strain growth inhibition, stronger effect = higher value
Procedure, shortened: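 Compound exposure of yeast; growth compared with vehicle controls; inhibition reported.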

[12] = NCI Yeast Anticancer Drug Screen. Data for the mlh1 strain (AID 171);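 note: 0% = growth of vehicle-treated control cultures of the same strain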; settings: S. cerevisiae mlh1 strain growth inhibition, stronger effect = higher value
Procedure, shortened: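 Compounds are applied to a genetically altered yeast strain, and its growth is compared with that of vehicle-treated cultures to give percent inhibition.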

[13] = NCI Yeast Anticancer Drug Screen. Data for the sgs1 strain (AID 173);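 note: 0% = growth of vehicle-only control cultures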; settings: S. cerevisiae sgs1 mutant, stronger effect = higher value
Procedure, shortened: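 Compounds applied to genetically altered yeast; growth compared with vehicle-treated cultures to give % inhibition.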

[14] = NCI Yeast Anticancer Drug Screen. Data for the mlh1 rad18 strain (AID 175); settings: S. cerevisiae mlh1 rad18 strain growth inhibition, stronger effect = higher value
Procedure, shortened: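 Cells of a genetically altered yeast strain, deficient in DNA damage repair, were treated with compound. Their growth was then compared with that of vehicle-treated cultures to give inhibition.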

[15] = NCI Yeast Anticancer Drug Screen. Data for the rad18 strain (AID 177); settings: S. cerevisiae rad18 mutant growth inhibition, stronger effect = higher value
Procedure, shortened: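 Compounds are applied to a repair-deficient yeast strain, and growth is compared with that of vehicle-treated cultures to give percent inhibition.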

[16] = at 5.0 µM (retest, dose inferred, filed as 0.5)
[17] = at 50.0 µM (retest, dose inferred, filed as 5.0)

Measured: growth inhibition

O=C(O)C1C2c3ccccc3C(c3ccccc32)C1C(=O)O (stereo not drawn)
71.2% (active) and -29.5% (inactive): [10]; at 50.0 µM
86.6% (active) and -20.4% (inactive): [6]; at 50.0 µM
inactive: [1]; at 1.2 µM -1% | [1]; at 3.7 µM -1% | [1]; at 11.0 µM 2% | [1]; at 33.0 µM 0% | [1]; at 100.0 µM 11% | [2]; at 1.2 µM -3% | [2]; at 3.7 µM -3% | [2]; at 11.0 µM -2% | [2]; at 33.0 µM -1% | [2]; at 100.0 µM -2% | [3]; at 1.2 µM -4% | [3]; at 3.7 µM -3% | [3]; at 11.0 µM 2% | [3]; at 33.0 µM -3% | [3]; at 100.0 µM -4% | [4]; at 1.2 µM -3% | [4]; at 3.7 µM -2% | [4]; at 11.0 µM -2% | [4]; at 33.0 µM -2% | [4]; at 100.0 µM 0% | [5]; at 1.2 µM 0% | [5]; at 3.7 µM 4% | [5]; [16] 7% | [5]; at 11.0 µM 4% | [5]; at 33.0 µM 3% | [5]; [17] 47% | [5]; at 50.0 µM 52.6% and -32.8% | [5]; at 100.0 µM 12% | [6]; at 1.2 µM -2% | [6]; at 3.7 µM -5% | [6]; [16] -7% | [6]; at 11.0 µM -3% | [6]; at 33.0 µM -2% | [6]; [17] -1% | [6]; at 100.0 µM -1% | [7]; [16] -5% | [7]; [17] 16% | [7]; at 50.0 µM 52.7% and -33% | [8]; at 1.2 µM -4% | [8]; at 3.7 µM 2% | [8]; at 11.0 µM -4% | [8]; at 33.0 µM -3% | [8]; at 100.0 µM 1% | [9]; [16] 3% | [9]; [17] 10% | [9]; at 50.0 µM 25% and 11.1% | [10]; at 1.2 µM -4% | [10]; at 3.7 µM -3% | [10]; [16] 2% | [10]; at 11.0 µM -5% | [10]; at 33.0 µM -2% | [10]; [17] 17% | [10]; at 100.0 µM -2% | [11]; at 1.2 µM 0% | [11]; at 3.7 µM -10% | [11]; at 11.0 µM 5% | [11]; at 33.0 µM -1% | [11]; at 100.0 µM -16% | [12]; at 1.2 µM -4% | [12]; at 3.7 µM -4% | [12]; at 11.0 µM -1% | [12]; at 33.0 µM -4% | [12]; at 100.0 µM 1% | [13]; at 1.2 µM -12% | [13]; at 3.7 µM -22% | [13]; at 11.0 µM -3% | [13]; at 33.0 µM 5% | [13]; at 100.0 µM 12% | [14]; [16] 3% | [14]; [17] 69% | [14]; at 50.0 µM 37.1% and -42.5% | [15]; at 1.2 µM -4% | [15]; at 3.7 µM -2% | [15]; at 11.0 µM -1% | [15]; at 33.0 µM -2% | [15]; at 100.0 µM 6%
